Test results as given in PubChem BioAssay AID2058 (Sanford-Burnham Center for Chemical Genomics, 2009).
About 150 (0.052%) of roughly 290,000 compounds were called active. The sample holds actives, similar compounds and a random draw of the others, so the mix is not that of the screen.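 Rule for the calls: active = inhibition of at least 50% with at least 30 cells and total cytoplasm GFP at most 10,000,000; inconclusive = under 30 cells or total GFP of 10,000,000 plus; inactive = the rest.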 Results with a measured potency or affinity are listed apart.

These compounds were tested against G-protein coupled receptor 35 (Homo sapiens) (UniProt Q9HC97) (assay: GPR35 antagonists blocking zaprinast-driven arrestin recruitment, primary screen, imaging, U2OS, beta-arrestin-GFP, zaprinast agonist (AID 2058)). Settings: U2OS GPR35 beta-arrestin-GFP translocation imaging, zaprinast antagonism; at 10 µM; hits give high values.
Sequence of G-protein coupled receptor 35 (Homo sapiens) (Q9HC97 whole entry, looked up): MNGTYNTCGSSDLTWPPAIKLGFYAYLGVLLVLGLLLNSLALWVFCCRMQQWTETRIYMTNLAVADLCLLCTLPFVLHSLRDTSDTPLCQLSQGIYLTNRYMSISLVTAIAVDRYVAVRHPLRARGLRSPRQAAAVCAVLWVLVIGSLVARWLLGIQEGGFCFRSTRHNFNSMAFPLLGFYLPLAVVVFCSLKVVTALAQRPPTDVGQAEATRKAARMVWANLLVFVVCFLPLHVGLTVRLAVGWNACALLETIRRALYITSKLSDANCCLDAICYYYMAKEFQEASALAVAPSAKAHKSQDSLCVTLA
With `CCOc1ccccc1/C=N/NC(=O)Cc1csc(Nc2cccc(C(F)(F)F)c2)n1` the inhibition was 20% (inactive). `N#C/C(=C/c1ccc(Sc2nc3ccccc3[nH]2)o1)c1cccc(F)c1` was tested, and the inhibition was -1.5% (inactive). `CC1=CC(=O)c2ccccc2C1=O` was tested, and the inhibition was 10.8% (inactive). With `O=C(NCCN1CCN(c2ccccc2)CC1)C1CCN(S(=O)(=O)N2CCOCC2)CC1` the inhibition was 17.1% (inactive). With `C=CCn1cc(/C=C/c2cc[n+](C)cc2)c2ccccc21` the inhibition was 17.1% (inactive). `O=C(CCCN1C(=O)/C(=C/c2cccs2)SC1=S)Nc1ccc(O)c(C(=O)O)c1` was tested, and the inhibition was 99.6% (active). For `COc1ccc(-c2cc3c(=O)n(CC(=O)NC4CCN(Cc5ccccc5)CC4)ncn3n2)cc1`, the inhibition was 19.6% (inactive). With `Cc1ccc(S(=O)(=O)N(C)c2ccc(C(=O)NCCc3ccccc3)cc2)cc1` the inhibition was 3.9% (inactive). With `COc1ccc(-c2nc(-c3cccc(C)c3)nc(Cl)c2C#N)cc1` the inhibition was 13.1% (inactive). For `CCc1ccc(/C=C2/SC(=S)N(CCC(=O)Nc3ccc(C(=O)O)cc3)C2=O)cc1`, the inhibition was -13.9% (inactive). `CCOC(=O)CC1C(=O)NCCN1c1nc2ccc(C)cn2c(=O)c1/C=C1\SC(=S)N(C(C)CC)C1=O` (stereo not given) was tested, and the inhibition was 43.7% (inactive). In the case of `COc1cc(/C=C(\C#N)c2nc3ccc(C)cc3[nH]2)c([N+](=O)[O-])cc1OC`, the inhibition is reported as 2.2% (inactive). For `Cn1ccc(=Nc2ccc(NC(=O)c3ccc(N=c4ccn(C)c5ccc([N+](=O)[O-])cc45)cc3)cc2)cc1`, the inhibition was 53.5% (active). `Cc1ccc(CCNC(=O)CCS(=O)(=O)c2ccc(Br)cc2)cc1` was tested, and the inhibition was 3.1% (inactive). With `COc1ccc2c(c1)NC(c1ccc(N(C)C)cc1)c1cccn1-2` (stereo not given) the inhibition was 83.6% (active). `COc1cccc(C2N=C(c3ccccc3C)NO2)c1OC` (stereo not given) was tested, and the inhibition was 13.2% (inactive). For `COc1ccc(/C=C2\SC(=S)N(CCCC(=O)Nc3ccc(C(=O)O)cc3)C2=O)cc1OC`, the inhibition was 30% (inactive). In the case of `COc1ccc(-c2nnc(-c3ccc(OCC(C)C)cc3)o2)cc1`, the inhibition is reported as 4.6% (inactive). In the case of `COC(=O)c1cc(NC(=O)c2ccccc2)c(=O)oc1C`, the inhibition is reported as -9.4% (inactive). `N=C1/C(=C\c2ccc(-c3cc(Cl)cc(Cl)c3)o2)C(=O)N=C2SC=C(c3ccccc3)N12` was tested, and the inhibition was -4.5% (inactive). For `O=C(O)c1ccc(-c2sc(Nc3ccccc3)n[n+]2-c2ccc(F)cc2)cc1`, the inhibition was 0.5% (inactive). In the case of `CC(=O)Nc1ccc(S(=O)(=O)NCC2CCC(C(=O)NC(C)c3ccccc3)CC2)cc1` (stereo not given), the inhibition is reported as -1.8% (inactive). `CCN1/C(=C/C=C/C=C/C=C/c2sc3ccccc3[n+]2CC)Sc2ccccc21` was tested, and the inhibition was 44.3% (inactive). In the case of `CC(C)(C)CC(C)(C)NC(=S)Nc1ccc(S(=O)(=O)N2CCOCC2)cc1`, the inhibition is reported as -2.7% (inactive). `CC1Cc2ccccc2N1C(=O)CN(C)S(=O)(=O)c1cccc2cccnc12` (stereo not given) was tested, and the inhibition was -6.9% (inactive).
